Laboratory results: PubChem BioAssay AID1851 (National Center for Advancing Translational Sciences (NCATS), 2009)
In all, about 16,000 compounds went through this assay and about 4,000 (25%) were called active. Not shown: some 26% with an inconclusive outcome. The list is a sample of the results. Values without a mark were called inactive. The call rests on the fitted dose curve; in most records, active means well fitted curve in the direction sought with a large enough effect; inconclusive means small, poorly fitted or top-dose-only effect, or effect the other way; inactive means no such curve, though single readings can be large or run the other way.

target: Cytochrome P450 2C9 (Homo sapiens) (UniProt P11712); assay: Cytochrome panel assay with activity outcomes; settings: recombinant CYP, pro-luciferin dealkylation, luminescence, p450-cyp2c9; series mostly up to 57.1 µM
Sequence (P11712 whole entry, looked up): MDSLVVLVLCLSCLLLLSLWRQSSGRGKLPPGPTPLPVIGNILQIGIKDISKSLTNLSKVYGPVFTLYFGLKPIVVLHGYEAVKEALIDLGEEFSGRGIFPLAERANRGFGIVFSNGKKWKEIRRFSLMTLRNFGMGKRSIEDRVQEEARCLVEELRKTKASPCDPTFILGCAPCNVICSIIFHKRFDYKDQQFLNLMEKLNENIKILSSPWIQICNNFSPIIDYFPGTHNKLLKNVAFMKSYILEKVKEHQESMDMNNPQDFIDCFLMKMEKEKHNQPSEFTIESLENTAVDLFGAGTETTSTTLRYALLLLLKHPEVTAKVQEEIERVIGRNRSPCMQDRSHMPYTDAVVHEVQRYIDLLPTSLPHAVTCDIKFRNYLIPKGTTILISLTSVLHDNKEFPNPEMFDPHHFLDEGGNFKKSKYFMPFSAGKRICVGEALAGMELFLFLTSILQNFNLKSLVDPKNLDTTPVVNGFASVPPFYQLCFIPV
On the % scale 0 is the no-effect control and ±100 the full control effect.

Row | Compound | AC50 | activity, negative = inhibition
1 | CCC/C=C(\CCC)C(NS(=O)(=O)c1ccc(C(F)(F)F)cc1)c1ccc(-c2ccccc2)cc1 (configuration not stated) | inactive | 
2 | CC(C)Cn1c(C(C)C)nc([N+](=O)[O-])c1S(=O)(=O)c1ccc(F)cc1 | inactive | 
3 | CC(Sc1ccc2c(c1)OCCO2)C(=O)Nc1ncc(Cl)cc1Cl (configuration not stated) | 3.98 µM (active) | 
4 | Cc1ccc(C)c(S(=O)(=O)NC(CC(C)C)C(=O)O)c1 (configuration not stated) | inactive | 
5 | COc1ccccc1Nc1nc(-c2sc(NC(=O)c3ccccc3)nc2C)cs1 | 2.24 µM (active) | 
6 | COC(=O)c1c(C)[nH]c(C)c1C(=O)c1ccccc1Cc1ccccc1 | inactive | 
7 | COC(=O)c1sccc1NC(=O)c1cc(-c2ccc(C)cc2)nc2ccccc12 | 3.98 µM (active) | 
8 | Nc1ncnc2c1cnn2-c1ccccc1 | inactive | 
9 | CC(C)c1cc(C(F)(F)F)nc(NNc2nc(C(C)C)cc(C(F)(F)F)n2)n1 |  | -27.5% [at 11.4 µM]
10 | CCCC1(C(=O)OC)C=C2C(=C(C)C(=O)C2C)CN1 (configuration not stated) | inactive | 
11 | CCOC(=O)Cn1nc(C)n(-c2ccc(C)cc2)c1=O | inactive | 
12 | CCOC(=O)c1ccc(S(=O)(=O)Nc2ccc3cn[nH]c3c2)cc1 | 0.794 µM (active) | 
13 | CCC(=O)O[C@@]1(C(=O)SCF)[C@@H](C)C[C@H]2[C@@H]3C[C@@H](F)C4=CC(=O)C=C[C@@]4(C)[C@]3(F)[C@@H](O)C[C@]21C | inactive | 
14 | O=C(c1ccco1)N1CCC2(CCCN(C(c3ccccc3)c3ccccc3)C2)CC1 | 12.6 µM (active) | 
15 | Cc1ccc(C)c(NC(=O)C2CC(O)CN2C(=O)OC(C)(C)C)c1 (configuration not stated) | inactive | 
16 | O=C(CC1CCCC1)Nc1ccc2c(c1)CCC2 | inactive | 
17 | C[C@@H]1CCc2cc(F)cc3c(=O)c(C(=O)O)cn1c23 |  | 17.9% [at 25.6 µM]
18 | O=C(c1cnccn1)N1CCC[C@@]2(CCN(C(c3ccccc3)c3ccccc3)C2)C1 | inactive | 
19 | CCOc1ccc(N=C2NC(=O)C(CC(=O)O)S2)cc1 (configuration not stated) | inactive | 
20 | COc1c2occc2c(OC)c2c(=O)cc(C)oc12 | inactive | 
21 | COc1ccc(/C=N\NC(=O)O)cc1 |  | -7.71% [at 11.4 µM]
22 | CS(=O)(=O)Nc1cccc(-c2nc(Nc3ccccc3)c3ccccc3n2)c1 |  | -28.2% [at 2.29 µM]
23 | Cc1ccc(SC(C)C(=O)NCc2cccnc2)cc1 (configuration not stated) | 8.91 µM (active) | 
24 | CC(=O)c1cccc(NC=C2C(=O)OC3(CCCCC3)OC2=O)c1 | inactive | 
25 | Nc1nc(NCc2ccccc2)nc(Nc2cccc(F)c2)c1[N+](=O)[O-] | inactive | 
26 | CCN1C(=O)c2cccc3c(NC(=O)c4cccc(N5C(=O)CCC5=O)c4)ccc1c23 | inactive | 

Row | Compound | AC50 | activity, negative = inhibition
27 | CC(C)(C)C(=O)Nc1nnc(SCC(=O)NCc2cccs2)s1 | inactive | 
28 | CC(=O)c1cc(C)ccc1OC(=O)CCN1C(=O)C2C3c4ccccc4C(c4ccccc43)C2C1=O (configuration not stated) | inactive | 
29 | COc1cc(OC)c(C2N(c3cc(C)on3)C(=O)C3CCCN32)cc1OC (configuration not stated) | inactive | 
30 | O=C(CC1(O)CCCCC1)OC1CCCC1 |  | -26.4% [at 11.4 µM]
31 | Cc1cc(Cl)nc(NC(=O)CSc2ccc(Cl)cc2)n1 |  | -1.09% [at 11.4 µM]
32 | CCCSc1nnc(CSc2nc3nc(C)cc(C)n3n2)o1 | inactive | 
33 | Cc1ccc2nc(-c3ccccc3)cc(C(=O)NCCCn3ccnc3)c2c1 | 0.1 µM (active) | 
34 | N#Cc1cccc(-c2cc(NCc3cccs3)ncn2)c1 |  | -9.65% [at 2.29 µM]
35 | COc1ccc(OC)c(NC(=O)c2c3c(nc4ccccc24)CCC3)c1 | 14.1 µM (active) | 
36 | Cn1c(=O)[nH]c(=O)c2c1nc(CN1CCOCC1)n2CCCO | inactive | 
37 | CN(C)c1ccnc(Oc2ccc(Cl)cc2)c1C#N | 20 µM (active) | 
38 | O=C1NC(=O)C(c2ccccc2[N+](=O)[O-])=C1Nc1ccc(O)c(Cl)c1 | inactive | 
39 | Cn1c(C(=O)O)c(CC(=O)NCc2cccnc2)c2ccccc21 | 3.55 µM (active) | 
40 | CC(C)c1ccc(NC(=O)N(CCc2nc3ccccc3[nH]2)C2CCCC2)cc1 | 7.94 µM (active) | 
41 | O=c1c(-c2ccc(Cl)cc2)[n+]([O-])c2ccccc2n1OCc1ccccn1 | inactive | 
42 | COC(=O)[C@@]1(Cc2ccc(F)cc2)[C@@H]2C(=CC(=O)[C@H]2CC(=O)C(=O)N2CCCC2)CN1C(=O)c1ccccc1 | 10 µM (active) | 
43 | COC(=O)c1cc(/C=C/c2ccccc2)on1 | inactive | 
44 | CC(C)[C@]1(Cl)CC[C@@H]2[C@]3(C)CCC[C@@](C)(C(=O)O)[C@H]3C[C@H](Cl)[C@@]2(Cl)[C@H]1Cl |  | -25.3% [at 11.4 µM]
45 | Cc1ccc(NC(=O)Cn2cnc3c(cnn3C(C)(C)C)c2=O)cc1 | 10 µM (active) | 
46 | COc1ccc(/C=N/NC(=S)NC2CCS(=O)(=O)C2)cc1OC (configuration not stated) | inactive | 
47 | Cc1cc(C=O)c(C)n1-c1ccc(NC2CCCC2)c([N+](=O)[O-])c1 | inactive | 
48 | Cc1nc2c(ccc3nc(NC(=O)c4ccc5c(c4)OCCO5)sc32)s1 | 0.708 µM (active) | 
49 | Cc1ccc(OCC(=O)NNC(=O)CCc2ccccc2)cc1 | inactive | 
50 | Cc1ccc(S(=O)(=O)NC(=O)c2cccn2C)cc1 | 15.8 µM (active) | 
51 | N#CCCn1c(=O)c(-c2ccc(F)cc2)nc2cnc(N3CCOCC3)nc21 | inactive | 
52 | CCOC(=O)Cc1csc(NC(=O)c2sc3nc4ccc(CC)cc4cc3c2N)n1 | 0.447 µM (active) | 
